# Hit rate of the full screen: of about 390,000 compounds, about 930 (0.24%) were called active. Inconclusive results (about 5%) are left out. The entries come from a sample that favours actives as a whole. A number with no mark means an inactive call. The call rests on the fitted dose curve; in most records, active means well fitted activation curve with a large enough effect; inconclusive means small, poorly fitted or top-dose-only effect; inactive means no such curve, though single readings can be large or run the other way.
# Assay: qHTS for Suppressors of FUS Proteinopathy: Primary screen using FUS-linked yeast assay; further: nearly all actives have a fitted effect of over 55% in size;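 on growth rescue (activation): plate controls were DMSO vehicle for no effect and reference control for full effect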
# Settings: S. cerevisiae FUS-expressing, OD600, 24 h; Potency: growth rescue; series mostly up to 76.6 µM; growth rescue (activation): at the top concentration
# Source text: Several widespread neurodegenerative diseases, including Alzheimer disease, Huntington disease, Frontotemporal Lobar Degeneration (FTLD) and Amyotrophic Lateral Sclerosis (ALS), share a common pathological feature, namely accumulation of specific protein aggregates in diseased tissue. These diseases which is associated with protein misfolding (proteinopathies) have become increasingly problematic as the population ages and life expectancies are extended. Most proteinopathies are currently incurable, a situation confounded by the fact that the basis of neurodegeneration is generally poorly understood. There exists urgent and significant need to find therapeutics that can inhibit the toxicity associated with protein aggregation. A novel approach to understand the underlying mechanisms of neurodegenerative diseases has recently emerged in which the disease conditions are modeled in the yeast (Saccharomyces cerevisiae), a tractable eukaryotic organism with conserved protein quality control mechanisms. Yeast offers quick and reliable genetic manipulations and can be easily tailored to high-throughput screening (HTS).
# For this project, a yeast model of the FUS proteinopathies (a spectrum of neurodegenerative diseases that include ALS and a subtype of FTLD) was generated and employed. The cytoplasmic accumulation of the DNA/RNA-binding protein FUS (also known as TLS) is causative to both familial and sporadic forms of ALS and FTLD. This yeast model recapitulates neuronal pathology by showing severe cytotoxicity associated with cytoplasmic accumulation of FUS aggregates and a specific interaction between FUS and TDP-43, another ALS-associated protein. […] Specifically, the cellular accumulation of misfolded FUS that disrupts RNA homeostasis in both yeast and higher eukaryotes. This model was validated to be suitable for quantitative HTS (qHTS) use for finding genetic or chemical factors that restore growth. […] Identified compounds that inhibits FUS-yeast toxicity is flagged, re-acquired, and validated for further investigation and optimization.
# NIH Chemical Genomics Center [NCGC]
# NIH Molecular Libraries Probe Production Centers Network [MLPCN]
# Assay Submitter (PI): Frank Shewmaker PhD, Uniformed Services University of the Health Sciences
# Compound CP55940 was used as the positive control. Column 1 was treated with CP55940 titration from 92uM (final concentration, 1:2 dilution), while Column 2 was treated with top dose 92uM. Columns 3 and 4 were treated with DMSO only as negative control to assess background and noise signal.
# Four hundred fifty microliter of cultured yeast (in 20mL rich medium) provided by Dr. Shewmaker lab was incubated at 30C at 99% humidity for 3hr. The culture was then spun down at 4000rpm for 5min and the cell pellet was resuspended in 2mL of Sdmin Media + ALU(330) + 2.5% Raffinose. One hundred microliter of the suspension was added to 900uL of water and OD of the solution was obtained. Twenty mL of responding medium (provided by Shewmaker lab) + 2.5% raffinose was added to ensure cell density of 0.1; the solution was incubated overnight. Working cell solution (FUS-yeast in Sdmi + Sdmi + 1X ALU + 2% galactose media) was prepared (final OD at 0.005) and 3uL was dispensed in a 1536-well Aurora high based clear bottom assay plates. Controls and library compounds (at various final concentrations from 40uM to 0.32uM) were added using a 1536-well pin array using the Kalypsys pin-tool. The plates were then incubated for 24hrs in a cell-culture incubator (30C; 99% humidity). Absorbance at 600nm was then read using the PerkinElmer ViewLux plate reader.
# Potency means the concentration at half of the fitted maximal effect.
SMILES,growth rescue (activation) [%],Potency
CCN(CC)c1nn2c(=O)c(C(=O)NCCc3ccccc3)cnc2s1,17.5,–
CN(C)S(=O)(=O)c1cccc(NC(=O)COc2ccc3ccccc3c2)c1,–,22.4 µM (active)
Cc1ccc(C)c(Cn2c(CCCNC(=O)C3CCCCC3)nc3ccccc32)c1,-6.7,–
CCCN1CCN(CCCNC(=O)c2cnn(-c3ccc(C)cc3)c2-n2cccc2)CC1,6.69,–
Cn1c(=O)[nH]c(=O)c2c1nc(CN(Cc1ccccc1)Cc1ccccc1)n2CCN1CCOCC1,18.2,–
CCOc1ccc(-c2cc3c(=O)n(CC(=O)NCc4ccc(OC)cc4)ccn3n2)cc1,-11.9,–
COc1cc(NC(=O)C2=CC(c3ccc(C)cc3)=NS(=O)(=O)N2C)cc(OC)c1OC,-8.13,–
COc1ccc(-c2cc(-c3nc(-c4cc(OC)c(OC)c(OC)c4)no3)[nH]n2)c(OC)c1,17.9,–
Cc1ccc2nc(N3CCN(c4cccc(Cl)c4)CC3)c3nnnn3c2c1,-4.98,–
COC(=O)Cc1csc(/N=C/c2c(O)n(-c3cccc(C(F)(F)F)c3)c(=O)c3ccccc23)n1,-14.2,–
CCOCCCn1c(SCC(=O)Nc2ccc(CC)cc2)nc2ccccc2c1=O,4.6,–
O=C(CN1CCOCC1)Nc1ccccc1,–,25.1 µM (active)
Cc1ccc(Nc2ccc3cc(S(=O)(=O)N4CCCCC4)ccc3n2)cc1F,-5.75,–
CC(C)S(=O)(=O)c1oc(-c2ccc(F)cc2)nc1S(=O)(=O)c1ccc(F)cc1,-15.6,–
CCCNC(=O)C1CCN(c2nc3ccc(C)cc3[nH]2)CC1,4.98,–
COc1ccc(CCNC(=O)c2ccc3c(c2)sc2nc(-c4ccc(C)cc4)cn23)cc1OC,5.69,–
O=C(Nc1ccccc1F)C(c1ccccc1)N1Cc2ccccc2C1=O (stereo not given),4.93,–
O=C(CSc1nccn1-c1ccc(F)cc1)Nc1cccc2ccccc12,12.2,–
CCOc1ccccc1N(CC)C(=O)Nc1cn(C)c(=O)c2ccccc12,13.2,–
CC(C)(C)c1ccc(C(=O)Nc2ccc3c(c2)CCCN3C(=O)c2cccs2)cc1,41.4,–
C#CCOCCOCCOCCNc1nc(N2CCN(C(=O)C([C@@H](C)O)n3cc([C@@H](N)CCCCN)nn3)CC2)nc(N2CCN(C(=O)[C@H](CCCCN)n3cc(CN)nn3)CC2)n1 (stereo not given in full),1.02,–
CCN(c1ncnc2c1cnn2-c1ccc(C)cc1)C1CCCCC1,-6.13,–
Cc1ccc(NC(=O)C(c2ccccc2)N2CCN(C(=O)c3ccco3)CC2)cc1 (stereo not given),31.1,–

SMILES,growth rescue (activation) [%],Potency
CC(C)c1ccc(NC(=O)c2ccc3c(O)c(S(=O)(=O)c4ccccc4)c(=O)[nH]c3c2)cc1,-2.38,–
Cc1c(NC(=O)Cc2ccccc2)cccc1-c1nc2cccnc2s1,24,–
CCOC(=O)C1=C(C)Nc2sc(C(=O)c3ccc(Br)cc3)c(N)c2C1c1ccc(C(=O)OC)cc1 (stereo not given),–,31.6 µM (active)
Cc1ccc(NC(=O)c2cc(S(=O)(=O)NCCC3=CCCCC3)ccc2F)cc1C,15.8,–
CN(C)S(=O)(=O)c1cccc(NC(=O)COC(=O)C2(c3ccccc3F)CCCC2)c1,19.5,–
CC(C)Cc1ccc(-c2cc3nc(NCc4cccc(Cl)c4)ccn3n2)cc1,-4.06,–
CCOC(=O)N1CCN(C(=O)C[C@H]2C[C@@]3(C(=O)OC)C(=C[C@H](C(C)(C)C)O[C@@H]3C)N(Cc3ccc(Cl)cc3Cl)C2=O)CC1,–,6.31 µM (active)
Cc1cccc(-n2ncc(C(=O)N3CCc4ccccc4C3)c2C2CCN(C(=O)OC(C)(C)C)CC2)c1,-8.68,–
O=C(CSc1nc2nccnc2c(=O)n1CCc1c[nH]c2ccccc12)Nc1ccccc1F,-9.63,–
CCCCc1nn2c(=O)cc(COC(=O)c3ccc(NC(=O)c4ccccc4C)cc3)nc2s1,7.51,–
Cc1cccc(NC(=O)C2CCCN2S(=O)(=O)c2cccc3nsnc23)c1C (stereo not given),18.3,–
Fc1ccc(-c2nc(Nc3cccc(Cl)c3)nc3c2COc2ccccc2-3)cc1,-6.76,–
COCCCNc1ccn2nc(-c3ccc(CC(C)C)cc3)cc2n1,–,25.1 µM (active)
COC(=O)[C@]12C[C@H](CC(=O)NCC34CC5CC(CC(C5)C3)C4)C(=O)N(Cc3ccc(Cl)cc3Cl)C1=C[C@H](COCc1ccccc1)O[C@@H]2C,31.5,–
Cc1ccc(Nc2cc(=O)n(C3CCCCC3)c(=O)[nH]2)cc1C,2.44,–
Cc1cc(N2C(=O)C(=O)/C(=C(/O)c3ccccc3)C2c2cccc(Br)c2)no1 (stereo not given),30.8,–
CCN(CC(=O)NC(=O)NCc1ccccc1)Cc1nc2ccccc2c(=O)[nH]1,6.69,–
CN(C(=O)c1ccc2c(c1)N(Cc1cccc(Cl)c1)C(=O)c1ccccc1S2=O)C1CCCCC1 (stereo not given),33.1,–
Cc1oc2ccc(O)c(CN3CCC(C)CC3)c2c1C(=O)Nc1ccccc1,0.0169,–
COc1cc(OC)c(NC(=O)c2cc(S(=O)(=O)N3CCCC3)cn2C)cc1Cl,-16.3,–
CCCn1c(C)cc(/C=C(\C#N)C(=O)OCC(=O)N(C)c2c(N)n(Cc3ccccc3)c(=O)[nH]c2=O)c1C,–,25.1 µM (active)
N#C/C(=C\c1cccc(F)c1)c1nc(-c2cc3c(ccc4ccccc43)oc2=O)cs1,-1.96,–

# From PubChem BioAssay AID1347120 (National Center for Advancing Translational Sciences (NCATS), 2019)
